PubChem BioAssay

Experiment: probe aWnt5a binding to arrayed compounds – biochemical, biotinylated probe, 635/667 nm fluorescence, primary screen (AID 1113);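 also: score merges 667 nm fluorescence intensity with signal-to-noise per printed feature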
Conditions: small-molecule microarray, higher = more signal

| SMILES | composite z-score |
| --- | --- |
| CCCN1C(=O)[C@@]2(CCC(=O)OC(C)(C)C)N=C(c3ccc(OCCCO)cc3)O[C@H]2c2ccccc21 | 0.0044 |
| O=C(O)[C@H]1C[C@H]2C(=O)NCC(=O)N2[C@H]1c1ccc(O)cc1 | -0.147 |
| CC(C)c1ccc(NN2C(C(O)c3ccc(N(C)C)cc3)C=CC3C(=O)N(c4ccccc4)C(=O)C32)cc1 (stereo unspecified) | 0.0317 |
| CCC[C@@H]1C=C(C(=O)O)[C@H](c2ccc(C)cc2)N1S(=O)(=O)c1ccc(C)cc1 | -0.0819 |
| CC(C)c1ccc(NN2C(C(O)c3c(F)cccc3Cl)C=CC3C(=O)N(c4ccccc4)C(=O)C32)cc1 (stereo unspecified) | 0.136 |
| CC(C)=CCCC(C)=CC(O)C1C=CC2C(=O)N(c3ccccc3)C(=O)C2N1Nc1ccccc1 (stereo unspecified) | 0.139 |
| COCC1=C2[C@@H](CCc3ccccc3)OB(O)C[C@@H]2[C@@H]2C(=O)N(Cc3ccccc3)C(=O)[C@@H]2C1 | -0.0242 |
| COC(=O)[C@@]1(Cc2ccc(OC)cc2)[C@H]2c3cc(C(=O)N4CCCC4)n(CCc4c[nH]c5cc(F)ccc45)c3C[C@H]2CN1C(=O)c1ccccc1 | 0.168 |
| CC(C)N1CC=CC23O[C@@H]4C=CCOC(=O)[C@@H]4[C@H]2C(=O)N(CCO)[C@@H]3C1=O (stereo partly specified) | -0.206 |
| COC(=O)C(CC#Cc1ccc2c(c1)[C@]1(C(=O)N2)[C@H](c2ccc(OCCO)cc2)N2[C@H](c3ccccc3)[C@H](c3ccccc3)OC(=O)[C@H]2[C@@H]1C(=O)NC[C@H](O)c1ccccc1)C(=O)OC | -0.0346 |
| CC(C)NC(=O)[C@@]1(Cc2ccccc2I)c2ccccc2C(=O)N(Cc2ccccc2)[C@H]1c1ccc(CO)cc1 | 0.0438 |
